Test results reported in PMC4336329 (PLoS ONE, 2015).
Among all 310,000 compounds or so, about 14,000 (4.5%) showed an effect of 50% or more. Effects have a minus sign here. For the sample, strong results were picked, then their nearest neighbours and some compounds at random.

Target: human ether-à-go-go-related gene (hERG) potassium channel (human, UniProt Q12809)
Assay: primary screen, population patch clamp on CHO cells stably expressing hERG; higher = less effect of the substance
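Also: peak tail current of the secondary pulse compared with the same well before compound.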

Sequence of human ether-à-go-go-related gene (hERG) potassium channel (Q12809 whole entry, looked up): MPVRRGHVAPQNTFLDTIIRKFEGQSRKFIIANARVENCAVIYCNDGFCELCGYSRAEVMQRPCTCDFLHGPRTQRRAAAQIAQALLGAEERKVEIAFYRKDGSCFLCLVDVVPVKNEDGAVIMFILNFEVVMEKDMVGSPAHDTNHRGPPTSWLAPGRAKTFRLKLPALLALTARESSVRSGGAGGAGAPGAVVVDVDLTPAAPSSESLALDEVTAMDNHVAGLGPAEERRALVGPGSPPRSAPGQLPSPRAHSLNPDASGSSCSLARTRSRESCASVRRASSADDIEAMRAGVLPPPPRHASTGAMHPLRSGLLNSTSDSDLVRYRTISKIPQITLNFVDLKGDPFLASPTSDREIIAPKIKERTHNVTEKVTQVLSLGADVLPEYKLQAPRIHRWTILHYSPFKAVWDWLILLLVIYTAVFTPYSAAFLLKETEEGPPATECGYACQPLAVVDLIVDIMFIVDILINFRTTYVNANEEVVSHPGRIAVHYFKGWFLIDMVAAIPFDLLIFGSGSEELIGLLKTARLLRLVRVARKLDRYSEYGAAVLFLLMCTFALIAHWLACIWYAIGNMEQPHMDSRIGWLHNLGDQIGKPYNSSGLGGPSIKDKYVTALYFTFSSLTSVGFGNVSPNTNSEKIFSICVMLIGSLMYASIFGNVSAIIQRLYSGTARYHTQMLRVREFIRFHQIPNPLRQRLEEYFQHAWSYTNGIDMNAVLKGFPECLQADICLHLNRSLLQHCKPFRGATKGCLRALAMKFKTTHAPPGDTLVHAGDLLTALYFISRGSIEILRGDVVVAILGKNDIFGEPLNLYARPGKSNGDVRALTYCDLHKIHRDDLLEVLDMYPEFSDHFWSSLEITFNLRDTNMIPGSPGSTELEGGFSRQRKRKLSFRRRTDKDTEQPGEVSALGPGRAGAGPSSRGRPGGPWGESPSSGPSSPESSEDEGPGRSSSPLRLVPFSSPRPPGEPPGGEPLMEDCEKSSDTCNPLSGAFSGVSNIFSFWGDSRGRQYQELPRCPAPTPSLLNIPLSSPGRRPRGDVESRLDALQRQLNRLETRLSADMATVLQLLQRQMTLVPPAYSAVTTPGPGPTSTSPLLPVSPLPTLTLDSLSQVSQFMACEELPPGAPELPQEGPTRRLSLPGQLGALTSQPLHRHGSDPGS

Row | SMILES | hERG current change (%, negative = inhibition) at 10uM [%]
1 | CCOC(=O)c1cc2c(=O)n3ccccc3nc2n(Cc2ccco2)c1=NC(=O)c1cccnc1 | -37.4
2 | COCC(=O)N1CCc2ccc(NC(=O)c3ccc(C(F)(F)F)cc3)cc2C1 | -38.3
3 | O=C(COc1cc(F)ccc1[N+](=O)[O-])Nc1ccc2c(c1)OCO2 | 1.25
4 | O=C(Nc1ccc(Cl)cc1)Nc1cccnc1 | -50.7
5 | C=CCNC(=O)c1ccc(C2SCC(=O)N2Cc2ccccc2)cc1 (centres unmarked) | 6.11
6 | CCCN(c1ccccc1F)S(=O)(=O)c1cc(-c2cc(C)no2)ccc1OC | 6.91
7 | CCOC(=O)C(=O)Nc1nnc(SCc2ccc(F)cc2)s1 | 1.7
8 | CN(C)C(=O)CSc1nc2ccccc2n1Cc1ccccc1 | -11.8
9 | CN(CCc1ccccn1)C(=O)c1cccnc1Oc1ccc(Cl)cc1 | -19.5
10 | CCOCc1[nH]c(=S)[nH]c(=O)c1Cc1ccc(OC(C)C)cc1 | -58.8
11 | COc1ccc2cc3cc(C(=O)NCc4ccccn4)oc3nc2c1 | 12.1
12 | Cc1ccc(C(=O)OCC(=O)NCc2ccco2)cc1 | -8.9
13 | COc1ccc2c(c1)[nH]c1c(=O)n(/N=C/c3ccc(OC)c(CN4CCCC4)c3)cnc12 | -71.1
14 | CC1CCN(c2ccc(/C=N\Nc3nncn3N)cc2[N+](=O)[O-])CC1 | -5.89
15 | Cc1ccc2[nH]c3nc(SCCN4CCOCC4)nnc3c2c1 | 8.91
16 | CCN(c1cccc(C)c1)S(=O)(=O)c1ccc2c(c1)NC(=O)CS2 | -7.28
17 | Nc1nc(SCC(=O)NCCCO)nc2sc3c(c12)CCC3 | -3.17
18 | Brc1cc2c(cc1Br)OCCOCCOCCOCCO2 | -76.5
19 | CCN(C(=O)c1cc2c(=O)n3cccc(C)c3nc2n1CCCOC)C1CCCCC1 | -44.1
20 | Cc1cccc(C)c1NC(=O)N1C2CCC1CC(O)(c1cccnc1)C2 (centres unmarked) | 20.2
21 | Cl.NC(N)=NC(N)=Nc1cccc(Cl)c1 | -2.14
22 | COC(=O)c1ccc(COC(=O)Cc2n[nH]c(=O)c3ccccc23)cc1 | -1.24
23 | O=C(O)c1ccc(NC(=O)C(c2ccccc2)c2ccccc2)cc1 | 14.3
24 | Cc1cccc(OCc2nnc(SCC(=O)O)n2Cc2ccccc2)c1 | 28.1
25 | Cc1ccc(NC(=S)N(CCN(C)C)Cc2cc3cc(C)ccc3[nH]c2=O)cc1 | -43.5
26 | O=C(NCC1CCCO1)c1ccc(S(=O)(=O)N2CCC(c3nc4ccc(Cl)cc4[nH]3)CC2)cc1 (centres unmarked) | -18
27 | CCOC(=O)Cn1c(Br)nc2c1c(=O)[nH]c(=O)n2C | -58

Row | SMILES | hERG current change (%, negative = inhibition) at 10uM [%]
28 | CSc1ccc(/C=C/C(=O)c2ccc(NC(=O)Cc3ccccc3)cc2)cc1 | -4.59
29 | CCC(=O)c1ccc(OCC(=O)N2CCN(S(=O)(=O)c3ccc(Cl)s3)CC2)cc1 | -4.53
30 | COc1ccccc1N1CCN(c2ncnc3c2oc2ccccc23)CC1 | 6.73
31 | Cl.O=C(CCN1CCc2ccccc2C(c2ccccc2)C1)c1ccc2c(c1)OCCO2 (centres unmarked) | -0.525
32 | Cc1c(C(=O)N2CCN(c3ccccn3)CC2)oc2ccccc12 | -28
33 | NC(=O)c1cc(Cc2ccccc2)sc1NC(=O)c1ccco1 | -13.6
34 | Cn1cccc1Cc1nnc(SCC(=O)NCCc2ccccc2)n1-c1ccc(F)cc1 | -21.6
35 | Cc1cc(N2CCN(C)CC2)nc2ccc(NC(=S)N3CCC4(CC3)OCCO4)cc12 | -34
36 | COc1ccc(NC(C)=O)cc1S(=O)(=O)N1CCN(Cc2cccs2)CC1 | -3.53
37 | O=C(NCc1ccco1)C12CN(Cc3ccccc3)CC1C(c1cccc([N+](=O)[O-])c1)=NO2 (centres unmarked) | -46.6
38 | O=C(CSc1ccc2nnc(-c3ccccn3)n2n1)Nc1ccccc1 | -23.4
39 | Cc1ccc(COc2cccc3c2CCN(Cc2ccc(F)cc2)C3=O)cc1 | 6.8
40 | COc1ccc(N2CCc3c(C)nc4c(OC)cccc4c32)cc1 | -73.5
41 | N#Cc1nc(-c2ccccc2)oc1N1CCC(C(N)=O)CC1 | 9.26
42 | Cc1nc2sc(-c3ccccc3)nn2c(=O)c1Br | -1.74
43 | O=C(Nc1ccccc1Cc1ccccc1)c1ccc2c(c1)SC1=NS(=O)(=O)CCN12 | -5.78
44 | CCOc1cc(N2CCOCC2)c(OCC)cc1NC(=O)CN1C(=O)NC2(CCCCC2)C1=O | -69.7
45 | O=C(O)C(=O)O.O=C(c1ccc([N+](=O)[O-])cc1)N1CCN(Cc2ccccc2[N+](=O)[O-])CC1 | -75
46 | COc1cccc(NC(=O)NCC2CCN(Cc3ccc(F)cc3)CC2)c1 | -47.4
47 | O=C(NCCCN1CCCCC1)C1CCCN(c2ncnc3c2nc2n3CCCCC2)C1 (centres unmarked) | 1.8
48 | O=C1CCCc2c1cc(C(=O)NCc1ccco1)c(=O)n2-c1ccc(Cl)cc1 | -69.3
49 | Cc1ccc(OCc2nc(C#N)c(N3CCN(Cc4ccccc4)CC3)o2)cc1 | -6.23
50 | O=C1NC(=O)/C(=C\c2cn(CC(=O)N3CCOCC3)c3ccccc23)S1 | 11.7
51 | O=C(COC(=O)c1cccc(Oc2ccccc2)c1)NCc1ccco1 | 3.19
52 | O=C1CC(N2CCCCC2)C(=O)N1c1ccccc1 (centres unmarked) | -3.42
53 | CCOC(=O)c1cc(-c2ccccc2)sc1N | 0.819
